# The entries come from a sample that favours hits as a whole.
# DNA Pol III inh: inhibitors of bacterial DNA polymerase III holoenzyme; 71,000 tested, 0.25% active; Potency, µM (doses to about 57.1 µM); AID 603; reconstituted DNA polymerase III holoenzyme replication, biochemical
#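 Reconstituted *E. coli* holoenzyme (0.35 nM Pol III, 1 nM beta, 154 nM SSB, 2 nM primase) was preincubated with compound for 15 min at RT. Synthesis on 1.4 nM ssM13Gori ran 35 min, then was stopped with PicoGreen/EDTA and read as dsDNA fluorescence.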
# BRCT inh red: BRCT-phosphoprotein interaction inhibition (red fluorophore); AID 892; Potency, µM (highest dose often 76.9 µM), hits mostly inhibitors; P38398; BRCT-phosphopeptide binding, red fluorescence polarization; 75,000 tested, 0.03% active
#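 Rhodamine-labelled pBACH1 10-mer (100 nM) bound to BRCT domain (100 nM) at pH 7.3; compounds incubated 12 min room temperature, polarization read. Free peptide defines full inhibition; unlabelled decapeptide titrated as control.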
# 15-hLO-2 inh: blocks human 15-lipoxygenase 2 activity; Potency, µM (doses to about 57.1 µM), actives largely listed as inhibitors; purified 15hLO-2, xylenol orange hydroperoxide absorbance; 110,000 tested, 0.56% active; note: nearly all actives have a fitted effect of over 60% in size
# Target sequence (O15296 whole entry, looked up): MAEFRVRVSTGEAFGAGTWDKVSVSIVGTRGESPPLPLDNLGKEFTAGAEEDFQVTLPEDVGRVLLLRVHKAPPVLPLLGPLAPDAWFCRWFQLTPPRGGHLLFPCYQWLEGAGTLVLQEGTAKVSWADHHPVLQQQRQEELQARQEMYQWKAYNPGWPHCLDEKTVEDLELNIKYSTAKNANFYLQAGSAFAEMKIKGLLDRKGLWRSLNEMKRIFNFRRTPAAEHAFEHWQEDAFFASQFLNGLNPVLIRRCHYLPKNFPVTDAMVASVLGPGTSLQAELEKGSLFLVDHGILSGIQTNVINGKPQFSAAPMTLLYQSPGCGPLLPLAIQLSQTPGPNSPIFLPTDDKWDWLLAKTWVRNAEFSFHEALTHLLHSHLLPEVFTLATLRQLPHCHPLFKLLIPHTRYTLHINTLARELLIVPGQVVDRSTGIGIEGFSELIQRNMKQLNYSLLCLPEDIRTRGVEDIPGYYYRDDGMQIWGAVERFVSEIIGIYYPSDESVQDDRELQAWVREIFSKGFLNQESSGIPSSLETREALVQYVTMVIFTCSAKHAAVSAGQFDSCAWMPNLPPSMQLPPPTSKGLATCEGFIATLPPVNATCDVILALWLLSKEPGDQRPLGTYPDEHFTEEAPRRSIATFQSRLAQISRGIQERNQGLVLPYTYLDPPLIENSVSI
#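 Purified human 15hLO-2 (50 nM final) preincubated with compounds 15 min at room temperature in 25 mM Hepes pH 7.5, 0.01% Triton X-100, then 45 uM arachidonic acid added for 90 min; hydroperoxide detected via ferrous/xylenol orange, 573/405 nm absorbance ratio.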
# TsaE inh: inhibitors of E. coli YjeE (TsaE) | P0AF67 | purified YjeE enzyme, qHTS inhibition assay | Potency, µM | 71,000 tested, 0.05% active | AID 605
#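 Fluorescence polarization of a BODIPY Texas Red–ADP probe (2 uM) bound to purified YjeE (10 uM) was read after 15 min room-temperature incubation with compounds. Loss of polarization marks inhibitors; ADP serves as titrated control.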
# BRCT PPI green: inhibitors of human BRCA1 BRCT-phosphoprotein interaction (green fluorophore); BRCA1 BRCT-phosphopeptide binding, green fluorescence polarization; Potency, µM (highest dose often 76.9 µM), hits mostly inhibitors; 75,000 tested, 0.05% active; AID 875
#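 Fluorescence polarization: His-tagged BRCT (~35 kDa BRCA1 C-terminus, 250 nM) bound to 100 nM fluorescein-labeled phosphorylated 10-aa BACH1 peptide, pH 7.3 phosphate buffer with DTT and Tween 20. Compounds incubated 12 min at room temperature; inhibition read as lowered polarization.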
# ALOX15 inhib: 15-hLO (ALOX15) enzyme inhibition; P16050; purified 15hLO-1, xylenol orange hydroperoxide absorbance; Potency, µM (series often up to 57.1 µM), most hits filed as inhibitors; 74,000 tested, 1.4% active; AID 887; note: nearly all actives have a fitted effect of over 55% in size
#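 Inhibition is scored from a chromogenic endpoint. After 15 min enzyme-compound contact, arachidonic acid (50 uM final) reacts 6 min with 40 nM 15hLO-1 at room temperature, then Fe-XO reagent is added for 30 min and absorbance ratio recorded.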
# Numbers stand for hits; i = inactive; ? = inconclusive; nt = no result shown; [ ] = dose if it differs, or a comment. Calls come from the whole dose curve; as a rule, active = well fitted curve in the direction sought with a large enough effect; inconclusive = small, poorly fitted or top-dose-only effect, or another doubt; inactive = no such curve, though single readings can be large; an effect the other way counts as inactive or inconclusive.
SMILES,DNA Pol III inh,BRCT inh red,15-hLO-2 inh,TsaE inh,BRCT PPI green,ALOX15 inhib
COC(c1ccccc1Br)C(C)/C=C/CCO (stereo not drawn),nt,i[15.4 µM],nt,nt,i[15.4 µM],1.58µM
CC(=O)NCCNc1ncncc1-c1ccccc1C,i,i,?,i,i,15.8µM
S=C1NC=NC2N=CNC12 (stereo not drawn),i,i,?,i,i,?
CCOC(=O)c1ccc(CC(=O)c2oc3cc(O)ccc3c2C)o1,i,i,?,i,i,20µM
COc1ccccc1OC[C@H](O)CN1CCN(CC(=O)Nc2c(C)cccc2C)CC1,i,i,i,i,i,i
CC(=O)NCCNc1ncncc1-c1ccccc1C(F)(F)F,i,i,i,i,i,i
N#Cc1c(NCCCO)nc(NCc2ccccc2)c2c1CCN(Cc1ccccc1)C2,i,i,i,i,i,5.01µM
CCOC(=O)C1=C(CSc2nc3c(cc2C#N)CN(C)CC3)OC(N)=C(C#N)C1c1ccccc1 (stereo not drawn),nt,nt,i,nt,nt,nt
COc1cc(-c2coc3cc(OC)c(OC)c(OC)c3c2=O)cc(OC)c1OC,nt,i,i,nt,i[3.08 µM],i
O=C(NCC1CCCO1)c1cc(-c2ccco2)nc2ccccc12 (stereo not drawn),31.6µM,i,?,i,i,i
CCCn1c(-c2ccc(F)cc2)nc2c(NCC(C)(C)CN(C)C)nc(C)nc21,i,i,i,i,i,13µM
O=C(O)/C=C/c1ccc(O)c(O)c1,nt,i,i,nt,i,i
CCOC(=O)c1cc(C)[nH]c(=S)c1C#N,i,i,25.1µM,i,i,3.98µM
COCCNc1ncnc2ccc(-c3ccccc3C(F)(F)F)cc12,i,i,?,i,i,25.1µM
N[C@H](Cc1cccc(-c2ccccc2CP(=O)(O)O)c1)C(=O)O,i,i,i,i,i,i
O=C(/C=C\c1ccc(O)cc1)c1ccc(O)cc1O,i,i,i,i,i,?
CCCn1c(-c2ccc(F)cc2)nc2c(NC3CCN(Cc4ccccc4)CC3)nc(C)nc21,i,i,i,i,i,20µM
COc1ccc2[nH]cc(CCNc3cc(-c4ccc5c(c4)OCO5)ncn3)c2c1,i,i,i,i,i,12.6µM
O=C(O)CCCC[C@H]1CCSS1,i,i,i,i,i,i
CCOC(=O)N1CCN(c2cc3[nH]c(=S)[nH]c3cc2F)CC1,i,i,i,i,i,?
Cc1ccc(S(=O)(=O)N(CC(=O)O)c2ccc(Cl)cc2)cc1,nt,i,nt,nt,i,i
Nc1ccc(N(c2ccccc2)c2ccc(N)cc2)cc1,nt,nt,0.631µM,nt,nt,nt
Nc1nc2sc3c(c2cc1C(=O)N1CCOCC1)CCCC3,i[11.4 µM],i,i,i,i,3.16µM
O=C(O)CCCN1C(=O)/C(=C/c2ccc(-c3nc4ccccc4s3)o2)SC1=S,nt,nt,15.8µM,nt,nt,nt
COc1cccc(O)c1O,nt,i,?,nt,i,0.794µM
O=c1cnnc(SCCc2ccccc2)[nH]1,i,i,i[11.4 µM],i,i,3.98µM
Cn1c(/N=C/c2c(O)ccc3ccccc23)nc2ccccc21,i[11.4 µM],i,?,i,i,3.98µM
C/C=C/C=C/C=O,i,i,i,i,i,i
CC(C)(C)c1cc(Br)c(O)c(CN(Cc2cc(C(C)(C)C)cc(Br)c2O)C2CCCCC2)c1,i[11.4 µM],i[15.4 µM],i[11.4 µM],i,i[15.4 µM],i[11.4 µM]

# High-throughput results: PubChem, National Center for Advancing Translational Sciences (NCATS)
